Source: PubChem BioAssay (National Center for Advancing Translational Sciences (NCATS))
Vaccinia mCherry: qHTS for Stage-Specific Inhibitors of Vaccinia Orthopoxvirus: mCherry Reporter Primary qHTS. hit rate 0.63% among 310,000. Vaccinia virus mCherry reporter infection, fluorescence. Potency, µM (series often up to 36.5 µM), inactives show at the highest dose activity change, negative = inhibition, most hits filed as inhibitors. AID 720579, 2013; calls by dose curve; tested in A549 cells; also: nearly all actives have a fitted effect of over 35% in size
MARV entry inh: qHTS for inhibitors of binding or entry into cells for Marburg Virus | Marburg virus pseudotyped entry inhibition, cell reporter | Potency, µM (doses to about 37.8 µM), inactives show top-dose activity change, negative = inhibition, usual class: inhibitors | hit rate 1.8% among 300,000 | AID 540276, 2011; calls by dose curve; tested in HEK293 cells
Lassa entry inh: qHTS for Inhibitors of binding or entry into cells for Lassa Virus | Potency, µM (doses to about 37.9 µM), without a hit: at the top dose activity change, negative = inhibition, hits mostly inhibitors | hit rate 1.2% among 300,000 | Lassa virus pseudotype entry inhibition, cell reporter | AID 540256, 2011; calls by dose curve; tested in HEK293 cells; also: nearly all actives have a fitted effect of over 50% in size
FMDV inh: High Throughput Screening for Foot and Mouth Disease Virus Antivirals. Potency, µM (titrated, usually from 57.9 µM), inactives show at the highest dose activity change, negative = inhibition, actives largely listed as inhibitors. FMDV antiviral cell-based qHTS. AID 1159524, 2015. hit rate 1.2% among 410,000; calls by dose curve; tested in HEK293T cells; also: read-out not given here; nearly all actives have a fitted effect of over 45% in size
VACV Venus inh: qHTS for Stage-Specific Inhibitors of Vaccinia Orthopoxvirus: Venus Reporter Primary qHTS; Vaccinia virus Venus reporter expression, fluorescence; Potency, µM (doses to about 36.5 µM), inactives show at the highest dose activity change, negative = inhibition, actives largely listed as inhibitors; hit rate 0.46% among 330,000; AID 720580, 2013; calls by dose curve; tested in A549 cells; also: nearly all actives have a fitted effect of over 30% in size
Numbers without * were called inactive; i = inactive; ? = inconclusive; / = not tested or not shown; ! = not active in a repeat; [ ] = dose if it differs, or a comment. Most compounds without a hit are left out; they make up all but 3.2% or so of the library. % is scaled to controls: 0 for no effect and ±100 for the full control effect; potency is read from the fitted curve at half-maximal effect.

SMILES	Vaccinia mCherry	MARV entry inh	Lassa entry inh	FMDV inh	VACV Venus inh
C[C@]12C=CC(=O)C=C1CC[C@@H]1C2=CC[C@]2(C)[C@@H](C(=O)CN3CCN(c4cc(N5CCCC5)nc(N5CCCC5)n4)CC3)CC[C@@H]12	1µM*	5.6µM*	-25%	-4%	?
COC(=O)c1c(NC(=O)/C=C/C(=O)O)sc(Cc2ccccc2)c1C	-27%	11µM*	-6%	?	-13%
C=Cc1ncc(OC)c2c1[nH]c1ccccc12	?	/	/	16µM*	?
Cc1cc(C)c(Cn2c(CCNC(=O)c3ccco3)nc3ccccc32)c(C)c1	-23%	?	-15%[46.1 µM]	-29%	-14%
COC(=O)c1ccccc1-c1ccc(C(c2c(C)[nH][nH]c2=O)c2c(C)[nH][nH]c2=O)o1	i	-24%[46.1 µM]	?	20µM*	-14%
CN(C)c1ccc(/C=C2\c3ccccc3-c3ccc(N(C)C)cc32)cc1	-13%	/	/	/	-4%
C[N+]1(CC(=O)c2ccccc2)CCc2ccccc2C1 (stereo not given)	-16%	/	/	/	-3%
Cc1nc(SCCC(=O)O)c2cc(-c3ccccc3)sc2n1	i	4µM*	?	?	-8%
Cc1cc(-n2cnnn2)cc(C)c1S(=O)(=O)NCCOc1ccccc1	/	/	/	-10%	/
CC(C)c1ccc(CN2CCC3(CCC(CNC(=O)c4ccn(C)n4)O3)CC2)cc1 (stereo not given)	-21%	/	/	-12%	-14%
C[C@H]1C=CCC(=O)N[C@@H](c2ccc3ccccc3c2)[C@@H](C)C=CCC(=O)N[C@@H]1c1ccc2ccccc2c1	/	20%[14.2 µM]	/	/	/
O=C(NCc1cccnc1)c1cnn(-c2nccc(-c3cccs3)n2)c1C1CC1	-27%	/	/	-18%	-12%
Cc1ccccc1-c1ccc(CN2CCc3nnc(C(NS(C)(=O)=O)C(C)C)n3CC2)cc1 (stereo not given)	-4%	/	/	-15%	-18%
Oc1ccccc1N=Nc1nc(-c2ccccc2)c(-c2ccccc2)[nH]1	?	1µM*	1.4µM*	28µM*	?
COc1ccc2[nH]c(C(O)C(O)c3nc4c(OC)c(OC)ccc4[nH]3)nc2c1OC (stereo not given)	-4%	/	/	/	-20%
CNC(=S)NN=C(C)CCCC(C)=NNC(=S)NC	i	-21%	?	-21%	-5%
Nc1nc(-c2ccc3c(c2)OCCO3)cs1	-18%[1.46 µM]	-16%	7%	34%	7.1µM*
O=C(/C=C/c1ccc(Cl)cc1Cl)OCC(=O)N1CCCC1	/	/	/	25%	/
Cc1ccc(S(=O)(=O)N2CC3=C(C2)C2CC2(C)C3)cc1 (stereo not given)	-3%	/	/	-10%	-4%
CCOC(=O)c1sc(N(Cc2ccccc2)C(=O)COC(=O)c2ccccc2O)nc1C	i	?	-24%	21%	-12%
Cc1ccc(C2=NC(C)(C)N=C2SCC(=O)Nc2ccc(Cl)cc2)cc1	?	?	-3%	32µM*	?
CCn1c(-c2ccc(C)cc2)nn(CC(=O)NCCc2ccccc2)c1=S	-14%	8.9µM*	?	11%	-25%
CCCc1nc2ccccc2c(=O)n1/N=C/c1ccccc1O	10µM*	?	?	-25%	?
CCOC(=O)C1(Cc2cccc(OC)c2)CCN(CC=C(C)C)CC1	/	/	/	-27%	/
N#CC(C#N)=C(Nc1ccc(F)cc1)SCc1cccc(Br)c1	?	?	?	1.8µM*	?
SMILES	Vaccinia mCherry	MARV entry inh	Lassa entry inh	FMDV inh	VACV Venus inh
COc1ccc(CCNC(=O)c2ccc3c(c2)N(Cc2ccc(F)cc2)C(=O)CS3)cc1OC	-12%	/	?	?	-12%
CC(C)c1ccc(S(=O)(=O)/N=C2\C=C(NS(=O)(=O)c3ccccc3)C(=O)c3ccccc32)cc1	?	9%[46.1 µM]	26%[46.1 µM]	18%	20%
O=C(CCN1C(=O)/C(=C/c2ccccc2)SC1=S)N1CCCCCC1	i	-11%[46.1 µM]	?	-26%	5%
Cc1ccc(S(=O)(=O)c2nc(S(=O)(=O)c3ccccc3)sc2NCCCOC(C)C)cc1	1%	4µM*	-33%[46.1 µM]	25%	-8%
CCOc1ccc(CN2C(=O)c3ccccc3Sc3ccc(C(=O)NCc4ccc(C)cc4)cc32)cc1	-20%	10µM*	?	-6%	-19%
COc1cccc(CN2CCCC(C(=O)c3ccc4c(c3)OCO4)C2)c1OC (stereo not given)	-22%	11µM*	-14%[46.1 µM]	-13%	-9%
COCCn1c(C)cc(C(=O)Cn2nc(C(=O)O)c3ccccc3c2=O)c1C	/	?	2%	-15%	/
COc1ccccc1-c1ccc([C@@H]2C[C@H]3[C@@H](CN2)CON3C)cc1	i	/	/	-4%	-17%
CCOC(=O)c1ccc(N2C(=O)c3n[nH]c(-c4ccco4)c3C2c2ccc(C(=O)OC)cc2)cc1 (stereo not given)	-14%	?	?	?	-22%
Cn1ncc2c(N3CCN(c4ccccc4F)CC3)ncnc21	-23%	?	-5%[46.1 µM]	?	-12%
Cn1nc(CC(=O)NCc2ccc(C(F)(F)F)cc2)c2ccccc2c1=O	/	?	-23%	16µM*	/
CC1=NN(C(=S)Nc2ccccc2)C(c2ccccc2)C1 (stereo not given)	-8%	8%	11%	36%	3%
CC(C)NC[C@H](O)COc1ccc(CC(N)=O)cc1	-4%	0.11µM*!	20%	-16%	-11%
O=C(O)CCCN1C(=O)C2C3C=CC(C2C1=O)C1C(=O)N(CCCC(=O)O)C(=O)C31 (stereo not given)	-10%	0%	-14%	-9%	-5%
COc1ccccc1C(=O)Nc1cccc(N2CCC(NCc3cnn(-c4ccccc4)n3)CC2)c1	-7%	/	/	-19%	-30%
Cc1cnc(C)c(-c2cc(F)cc3c2OC(CNC(=O)Cc2ccccc2C)C3)n1 (stereo not given)	-10%	/	/	-8%	5%
Cc1cnc(CNc2nc(-c3ccc(N(C)C)cc3)nc3ccccc23)cn1	11µM*	/	/	39%	?
Cc1c(CCOC(=O)C23CC4(C)CC(C)(CC(C)(C4)C2)C3)sc[n+]1CC(=O)c1ccccc1	?	?	-14%	28µM*	?
CC(C)Nc1oc(-c2ccccc2)nc1-c1ccc(C(F)(F)F)cc1	/	-8%[14.2 µM]	/	/	/
C[C@@H]1Cc2c(O)c(O)cc(O)c2C(=O)O1	-4%	/	/	-10%	2%
Cc1ccccc1NC1=C/C(=N\S(=O)(=O)c2ccc(C(=O)O)cc2)c2ccccc2C1=O	32µM*	8.9µM*	?	?	?
Cn1nc(-c2ccc(C(=O)Nc3ccc(F)cc3)cc2)c2ccccc2c1=O	0%	?	?	40µM*	-5%
COc1ccc(N2CCN(C(=O)CCNS(=O)(=O)c3cccs3)CC2)cc1	?	9%	-2%	/	13µM*
N#C/C(=C\c1ccc(-c2ccc(C(=O)O)cc2)o1)c1nc2ccccc2[nH]1	-6%	10µM*	?	0%	13%
COc1ccc(C)cc1NCc1cc(=O)oc2cc(-c3ccccc3)c(O)cc12	-23%	?	2%	3%	?
O=C(Nc1ccc(F)cc1)C(c1ccccc1)N1CCN(S(=O)(=O)c2ccccc2)CC1 (stereo not given)	-28%	-6%	?	-25%	-16%
